In PubChem BioAssay AID2685 (National Center for Advancing Translational Sciences (NCATS), 2010):
Hit rate of the full screen: of about 320,000 compounds, about 2,100 (0.66%) were called active. Inconclusive results (about 53%) are left out. Calls come from the whole dose curve; as a rule, active = well fitted inhibition curve with a large enough effect in the signal ratio, with a control signal flat (not every such curve was filed as active); inconclusive = small, poorly fitted or top-dose-only effect, or effect the other way, or a change in a side signal; inactive = flat fitted curve, though single readings scatter; the % refers to the signal ratio. What follows is part of a selection rich in actives, with near analogues and random picks from the rest.

assay: qHTS Assay for Lipid Storage Modulators in Drosophila S3 Cells; conditions: BODIPY lipid droplet fluorescence, 18-24 h, cells fed with added oleic acid; cell number change: measured here: cell count max response; series mostly up to 46.1 µM;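 for cell number change: cells counted by Cell Tracker Red CMTPX staining in the red channel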; for lipid storage change, negative = inhibition: % is set by controls: 0 for no effect and ±100 for the full control effect
Summary of the method: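 Laser-scanning cytometry quantifies lipid droplet accumulation (500–530 nm total intensity; droplet/cell object ratio) in oleic acid-fed (400 uM added) Drosophila S3 cells treated with a concentration series. 20 uM Triacsin C defined 100% inhibition.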
Potency is the fitted concentration of half-maximal effect.

SMILES	Potency	cell number change [%]	lipid storage change, negative = inhibition
CN(C)c1ccc(NC(=O)CN2CCC(NC(=O)C3CCCCC3)CC2)cc1	inactive	6.84	–
COc1cccc(NC(=O)C(=O)NCCC2CCCCN2S(=O)(=O)c2cccs2)c1 (stereo unspecified)	–	–	-10.7% [at 0.0737 µM] (inactive)
CCOC(=O)C1CCN(C(=O)c2cccc(N3C(=O)NC4CC3(C)Oc3ccc(C)cc34)c2)CC1 (stereo unspecified)	inactive	–	–
CCOCCCNC(=O)Cn1cc2c(n1)CCCC2	inactive	13.2	–
CC(C)CCNC(=O)c1cccc(Cl)c1	inactive	19.2	–
COCCSc1nc(N)c(NC(=O)c2ccco2)c(=O)[nH]1	inactive	-16.8	–
CCOC(=O)c1ccc(CNC(=O)C(Cc2c[nH]c3ccccc23)NC(C)=O)o1 (stereo unspecified)	inactive	–	–
Cc1cccc(N2CCN(C(=O)c3ccc(CS(=O)Cc4ccc(Cl)cc4)o3)CC2)c1C (stereo unspecified)	inactive	-21	–
Cc1ccc(CN2CCN(C(=O)c3ccco3)CC2)cc1	inactive	11.8	–
COc1cccc(CC(NC(C)=O)C(=O)NC2CCN(C(=O)Nc3ccc(C)cc3)CC2)c1 (stereo unspecified)	inactive	-3.63	–
CCCCCC(=O)Nc1nc(C)c(-c2csc(Nc3ccc(Cl)cc3)n2)s1	inactive	-19	–
CC1(C)CC2CC(C)(CN2C(=O)Cc2ccccc2)C1 (stereo unspecified)	inactive	-11.2	–
COCc1ccc(C(=O)Nc2ccccc2C(=O)NCc2cccnc2)cc1	inactive	10.3	–
COC(=O)c1ccc(CSc2nc3ccc(S(=O)(=O)N4CCOCC4)cc3[nH]2)cc1	inactive	1.16	–
COc1ccc(OCC(=O)Nc2ccc(NC(=O)c3cccs3)c(OC)c2)cc1	inactive	10.8	–
Cc1ccc(OCC(O)CN2CCN(CCO)CC2)c(C)c1 (stereo unspecified)	inactive	3.63	–
COc1ccc(S(=O)(=O)Nc2ccccc2C(=O)N2CCOCC2)cc1C	inactive	-5.26	–
O=C(NC1CC1)C1CCN(C(=O)c2ccccc2Cl)CC1	inactive	–	–
O=C(Nc1c2c(nn1-c1ccccc1)CS(=O)(=O)C2)c1ccc2c(c1)OCO2	inactive	-19	–
CCOc1ccc(N(CC(=O)NC2CCCC2)S(=O)(=O)c2ccccc2)cc1	2.59 µM (active)	-7.14	–
CC1CN2C(c3ccc(Cl)cc3)=CSC2=N1 (stereo unspecified)	inactive	15.5	–
CC1(C)CC(=O)CC(C)(C)N1OC(=O)c1ccccn1	32.6 µM (active)	–	–
CN1[C@@H](CC(=O)c2ccccc2)CCC[C@H]1C[C@H](O)c1ccccc1	inactive	9.08	–
COc1nc(C#N)nc(N(C)C)n1	inactive	-4.25	–

SMILES	Potency	cell number change [%]	lipid storage change, negative = inhibition
CCOc1ccc2ccccc2c1/C=N\NC(=O)c1ccc([N+](=O)[O-])cc1	6.51 µM (active)	-16.1	–
Cc1cc(C)c(NC(=S)N2CCC(N(C)CC3CCCO3)CC2)c(C)c1 (stereo unspecified)	25.9 µM (active)	6.74	–
CC1=N/C(=C/c2ccco2)C(=O)O1	inactive	-0.878	–
COc1cccc(C2/C(=C(/O)c3ccc4c(c3)CC(C)O4)C(=O)C(=O)N2CC2CCCO2)c1 (stereo unspecified)	inactive	14.4	–
CC(C)(C)C#CCn1c(/C=[N+](\[O-])C2CCCCC2)nc2ccccc21	inactive	-20.4	–
O=C(CCCCCn1c(=O)[nH]c2ccsc2c1=O)N1CCCCC1	inactive	-7.73	–
O=C(COC(=O)COc1ccc(Nc2ccccc2)cc1)NCc1ccco1	inactive	8.25	–
O=C(c1ccc(C#CC2(O)CCCCC2)cc1)N1CCOCC1	inactive	5.75	–
CCC1=Nc2ccccc2-c2nnc(SC)nc2O1	inactive	–	–
CC1(C)COCN1C(=O)c1ccc(C#N)cc1	inactive	5.63	–
COc1ccc(C(=O)N2CCCC2)cc1S(=O)(=O)N1CCOCC1	7.31 µM (active)	9.79	–
COCCNC(=O)c1onc(CSc2nc3ccccc3[nH]2)c1C(=O)NCCOC	inactive	-7.78	–
NS(=O)(=O)c1ccc(NC(=O)Nc2ccc(Cl)cc2)cc1	inactive	-17.6	–
S=C(NCCc1ccccc1)NN=C1CCCCCC1	inactive	-23.7	–
CC(CSc1nnnn1-c1ccccc1)Cn1c(N2CCN(C)CC2)nc2c1c(=O)[nH]c(=O)n2C (stereo unspecified)	inactive	-4.1	–
Cc1n[nH]c(C)c1S(=O)(=O)N1CCc2ccccc2C1	inactive	24.8	–
Cn1ncc(Br)c1C(=O)Nc1ccc(F)cc1F	inactive	0.403	–
O=C(NC(NC(=S)Nc1ccc(Cl)cc1Cl)C(Cl)(Cl)Cl)c1cccc([N+](=O)[O-])c1 (stereo unspecified)	inactive	12.3	–
CCOc1ccc(N(CC(=O)NCCOc2ccc(C)cc2)S(=O)(=O)c2ccccc2)cc1	inactive	23.7	–
COc1ccc(S(=O)(=O)Oc2ccccc2C(=S)N2CCOCC2)cc1	1.46 µM (active)	-29.9	–
CCOc1ccc(C(C(=O)NCC2CCCO2)N(Cc2cccs2)C(=O)c2snc(C(N)=O)c2N)cc1 (stereo unspecified)	1.64 µM (active)	15	–
CCOC(=O)C1=C(COC(=O)Cc2ccc(Cl)cc2)NC(=O)NC1C (stereo unspecified)	inactive	5.22	–
CN1CCN(CC(=O)c2cc(C(C)(C)C)c(O)c(C(C)(C)C)c2)CC1	inactive	15.8	–
CC(=O)c1nn(-c2ccccc2)cc1C(=O)c1cccc(Br)c1	inactive	-13.3	–

SMILES	Potency	cell number change [%]	lipid storage change, negative = inhibition
Cc1ccc(NC(=O)c2ccc(S(=O)(=O)N3CCC(C)CC3)cc2)cc1	inactive	29.6	–
N#C/C(=C/c1ccc(C(=O)O)cc1)C(=O)Nc1ccccc1	inactive	–	–
CCOc1cc(C2C(C#N)=C(N)SC(N)=C2C#N)ccc1OCCN1CCOCC1	inactive	–	–
CCn1c(CSCc2ccc(F)cc2)nnc1SCC(=O)NCc1ccccc1	inactive	–	–
COC(=O)CN1C(=S)N(C)C(=O)/C1=C/c1cccs1	inactive	–	–
O=C(CCN1CCCCCC1)Nc1ccc(F)cc1	inactive	-3.75	–
CCSc1nsc(NC(=O)Nc2ccc(F)cc2F)n1	inactive	–	–
O=C(CCNS(=O)(=O)c1ccccc1F)N1CCN(C(c2ccccc2)c2ccccc2)CC1	23.1 µM (active)	–	–
CC(=O)Nc1ccc(S(=O)(=O)Nc2nccc(C3Cc4ccccc4C(=O)O3)n2)cc1 (stereo unspecified)	14.6 µM (active)	-1.08	–
Cn1cnnc1SCC(=O)Nc1ccc(F)cc1F	inactive	-0.713	–
Cc1ccc(/C=C2\S/C(=N/S(=O)(=O)c3cccs3)NC2=O)cc1	inactive	3.91	–
Cc1cc(=O)[nH]c(SCC(N)=O)c1C#N	23.1 µM (active)	-10.4	–
CC(=O)c1cc(-c2ccccc2)n(CC(=O)NC2CCCC2)c1C	inactive	-1.74	–
COc1ccc(C(=O)Nc2ccccc2N2CCN(C(=O)c3ccccc3)CC2)cc1Br	14.6 µM (active)	-6.04	–
CCCC(=O)Nc1ccc(Cl)c(NC(=O)c2ccc([N+](=O)[O-])cc2Cl)c1	inactive	3.62	–
O=C(NCc1ccc(Cl)cc1)c1cc([N+](=O)[O-])ccc1Cl	inactive	16.3	–
Cc1ccc2[nH]c(=O)c(CN(CC3CCCO3)C(=O)c3cccs3)cc2c1 (stereo unspecified)	inactive	31.3	–
CSc1ccc(C2C(C(=O)c3ccco3)=C(O)C(=O)N2c2nnc(SC)s2)cc1 (stereo unspecified)	7.31 µM (active)	-24.7	–
Cc1nc(C)c(C(=O)NCCC(c2ccccc2)c2ccccc2)o1	inactive	-16.5	–
COc1ccc([C@H]2CC(=O)C=C(c3ccc(OC)c(F)c3)C2)cc1	0.731 µM (active)	1.81	–
CN(C)S(=O)(=O)c1cccc(C(=O)NCCNC(=O)c2cccc(S(=O)(=O)N(C)C)c2)c1	inactive	-23.4	–
CC(=O)Nc1ccc(S(=O)(=O)NNC(=O)C(=O)NNc2ccccn2)cc1	inactive	-5.03	–
CCOC(=O)COc1ccccc1C1Nc2ccccc2C(=O)N1c1cccc(Cl)c1 (stereo unspecified)	inactive	2.87	–
Cc1c(/C=N/N=C2\CCC3C4CCc5cc(O)ccc5C4CCC23C)cnn1C (stereo unspecified)	inactive	13.3	–

SMILES	Potency	cell number change [%]	lipid storage change, negative = inhibition
CCN=C1SC(C(=O)Nc2cccc(C)c2)CC(=O)N1CC (stereo unspecified)	inactive	-13.5	–
CC(C)CNC(=O)C1CC(=O)OC12CCCCC2 (stereo unspecified)	inactive	–	–
COc1ccc(C2C3=C(CC(C)(C)CC3=O)N(CC(=O)O)C3=C2C(=O)CC(C)(C)C3)cc1OC	inactive	-17.9	–
CCOc1ccccc1N(CC(=O)NCC1CCCO1)C(=O)CCC(=O)Nc1cc(C)on1 (stereo unspecified)	inactive	6.09	–
CN(c1ccc(C(=O)N2CCOCC2)cc1)S(C)(=O)=O	25.9 µM (active)	-14.6	–
Cn1cccc2[nH]c(=O)nc1-2	inactive	10.2	–
CC1CN(C(=O)CCN2C(=O)c3ccccc3C2=O)CC(C)O1 (stereo unspecified)	inactive	7.71	–
COc1cccc(C(=O)OC2CCCN(C)C2)c1 (stereo unspecified)	23.1 µM (active)	-20.8	–
Cc1ccc(S(=O)(=O)Nc2nnc(CC(C)(C)C)s2)cc1	inactive	-2.43	–
CCC(C(=O)N(C(C)C)C(C)C)c1ccccc1 (stereo unspecified)	inactive	4.75	–
COc1ccc(N2C(=O)C3CCCN3C2=O)cc1 (stereo unspecified)	18.4 µM (active)	13.7	–
O=C(NC(Cc1ccccc1)C(=O)O)/C(=C/c1ccco1)NC(=O)c1cccc(Br)c1 (stereo unspecified)	inactive	-18	–
Cc1ccc(S(=O)(=O)Nc2ccc3c(c2)nc(CCN2CCN(c4ccccn4)CC2)n3C)cc1	16.4 µM (active)	24.4	–
COc1cccc(NC(=O)C2CCC(CNC(=O)[C@@H]3Cc4ccccc4CN3)CC2)c1 (stereo partly specified)	inactive	0.236	–
O=C1NC(c2ccccc2Cl)Nc2ccccc21 (stereo unspecified)	inactive	-2.9	–
Cc1ccc(OCc2ccc(-c3ccccc3)cc2)c([N+](=O)[O-])n1	inactive	–	–
COc1cc(OC)c(OC)cc1CN1CCCC(C(=O)N2CCCCC2)C1 (stereo unspecified)	inactive	-0.267	–
COc1ccc(OC)c(NC(=O)CCN2C(=O)c3ccccc3C2=O)c1	inactive	23.6	–
CCN(CCCNC(=O)C1CCN(S(=O)(=O)c2cnc[nH]2)CC1)c1ccccc1	inactive	–	–
CC(C)(C)C(=O)N1CCN(c2ccc(NC(=O)c3ccc([N+](=O)[O-])o3)cc2)CC1	inactive	19.6	–
CC(C)=C1C2CCC1C1C(=O)N(c3nc(-c4ccc(F)cc4)c(C)s3)C(=O)C21 (stereo unspecified)	inactive	-3.6	–
